Shown are actives, neighbours in structure and some others; about 1.5% of the full set was active somewhere.
TrxR1 substrate – qHTS Assay for Substrates of Mammalian Selenoprotein Thioredoxin Reductase 1 (TrxR1): qHTS. Thioredoxin reductase 1, cytoplasmic (Rattus norvegicus), O89049. purified TrxR1 substrate turnover, NADPH consumption readout. Potency, µM (series often up to 114 µM), inactives show at the highest dose activity change, negative = substrate turnover. 390,000 compounds, 0.01% hits; further: potency means the concentration at half of the fitted maximal effect; nearly all actives have a fitted effect of over 50% in size
Target sequence (O89049 whole entry, looked up): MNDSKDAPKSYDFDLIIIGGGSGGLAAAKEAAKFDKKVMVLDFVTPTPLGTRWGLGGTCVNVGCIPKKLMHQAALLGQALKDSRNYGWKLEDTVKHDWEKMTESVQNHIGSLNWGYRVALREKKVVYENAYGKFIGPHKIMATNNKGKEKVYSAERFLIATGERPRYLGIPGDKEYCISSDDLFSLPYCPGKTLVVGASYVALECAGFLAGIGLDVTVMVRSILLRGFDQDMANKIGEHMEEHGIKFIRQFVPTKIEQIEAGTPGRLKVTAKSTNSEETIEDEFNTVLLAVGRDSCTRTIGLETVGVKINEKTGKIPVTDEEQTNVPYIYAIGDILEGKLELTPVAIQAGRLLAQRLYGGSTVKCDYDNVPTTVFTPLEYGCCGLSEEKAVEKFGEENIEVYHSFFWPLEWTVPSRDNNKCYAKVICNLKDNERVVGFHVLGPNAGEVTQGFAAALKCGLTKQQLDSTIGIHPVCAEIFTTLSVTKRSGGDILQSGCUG
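Rat TrxR1, dispensed at 90 nM, was prereduced with 400 uM NADPH (final) for 5 min at ~22 deg C, then incubated with compound 15 min before 400 uM selenite. A first-read NADPH fluorescence drop versus no-compound background flagged substrates.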
CtBP-E1A blk – qHTS Assay for Inhibitors of the CtBP/E1A Interaction; activity change, % (concentration not given with the values); CtBP / adenovirus E1A interaction (AlphaScreen); 340,000 compounds, 0.49% hits; AlphaScreen GST-E1A/His-CtBP binding, 1536-well; hits give low values; in the data active means activity change below about -65%; inconclusive means mostly about -30% to -63%
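AlphaScreen with 125 nM GST-E1A and 125 nM His-CtBP (5X stocks) in Tris pH 8.0, 300 mM NaCl, BSA, Tween 20, TCEP. Compounds preincubated 2 h at 37 deg C, then glutathione donor/nickel acceptor beads added for 1 h at 37 deg C in dark.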
Eya2 inh – qHTS Assay for Inhibitors of the Phosphatase Activity of Eya2; recombinant Eya2, OMFP fluorescence dephosphorylation (OMFP is methylfluorescein phosphate); Protein phosphatase EYA2 (Homo sapiens), O00167; 330,000 compounds, 0.006% hits; Potency, µM (titrated, usually from 76.9 µM), for inactives: top-dose activity, negative = inhibition, most hits filed as inhibitors; AID 488837, 2010; further: potency means the concentration at half of the fitted maximal effect
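Eya2 (0.2 uM) preincubated 10 min at ambient with compound, then OMFP substrate added at 50 uM; 10 min reaction in 50 mM HEPES pH 7.5, 50 mM NaCl, 5 uM MgCl2, 0.05% BSA, 1 mM DTT. Fluorescence read at Ex 485/Em 525 nm.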
rTrxR1 inhibitor – qHTS Assay for Inhibitors of Mammalian Selenoprotein Thioredoxin Reductase 1 (TrxR1): qHTS; Thioredoxin reductase 1, cytoplasmic (Rattus norvegicus), O89049; recombinant rTrxR1, NADPH fluorescence consumption, selenite substrate; Potency, µM (titrated, usually from 114 µM), for inactives: at the top dose activity change, negative = inhibition, actives largely listed as inhibitors; 390,000 compounds, 1% hits; further: potency means the concentration at half of the fitted maximal effect; nearly all actives have a fitted effect of over 65% in size
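Rat TrxR1 (90 nM in the dispensed reagent) was pre-reduced with 400 uM NADPH for 5 min at room temperature, then incubated with compound for 15 min. After 400 uM selenite was added, NADPH fluorescence (Ex 340/Em 450 nm) was followed for 8 min.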
GALK inhibitor – qHTS Assay for Inhibitors of Human Galactokinase (GALK). P51570. Purified GALK, Kinase-Glo residual ATP luminescence. Potency, µM (series often up to 57.5 µM), for inactives: top-dose activity change, negative = inhibition, hits mostly inhibitors. 270,000 compounds, 0.007% hits. AID 1868, 2009; further: potency means the concentration at half of the fitted maximal effect
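5 nM enzyme, 35 uM ATP, 100 uM galactose, 20 mM HEPES pH8.0, 5 mM MgCl2; 1 h RT; residual ATP by Kinase-Glo Plus luminescence, qHTS format.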
Six1-Eya2 inh – qHTS Assay for Inhibitors of the Six1/Eya2 Interaction; Homeobox protein SIX1 (Homo sapiens) + Protein phosphatase EYA2 (Homo sapiens), …; AlphaScreen GST-Six1/His-Eya2 binding, biochemical; hits give low values; activity change, % (concentration not given with the values); 360,000 compounds, 0.56% hits; AID 651725, 2012; in the data active means activity change below about -65%; inconclusive means mostly about -30% to -63%
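GST-Six1 + His-Eya2 (5X stock: 250/500 nM); Tris pH 8.0, 300 mM NaCl, 0.05% BSA, 0.02% Tween 20; GSH donor/Ni acceptor beads; 1 h 37 °C dark; AlphaScreen readout.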
The depositor's hits bear a star; ? = inconclusive; . = no result shown; [ ] = another dose, or the depositor's remark. Unless noted, the call rests on the fitted dose curve; in most records, active means well fitted curve in the direction sought with a large enough effect; inconclusive means small, poorly fitted or top-dose-only effect, or another doubt; inactive means no such curve, though single readings can be large; an effect the other way counts as inactive or inconclusive. On the % scale 0 is the no-effect control and ±100 the full control effect.

SMILES	TrxR1 substrate	CtBP-E1A blk	Eya2 inh	rTrxR1 inhibitor	GALK inhibitor	Six1-Eya2 inh
CC(=O)N/C(=C/c1ccccc1)c1sc2ccccc2[n+]1CCCCI	-5%	.	.	45µM*	.	.
Cc1ccc(NC(=O)CN2CCCN(S(=O)(=O)c3ccc(Br)s3)CC2)cc1	-9%	2	-36%	71µM*	1%	-11
COc1cccc(/C=N/NC(=O)c2[nH]c(C)c(C(=O)N/N=C/c3cccc(OC)c3)c2C)c1	-17%	?	0%	?	.	-68*
Cc1ccc(/C=C/S(=O)(=O)NCC(=O)OCC(=O)Nc2ccc(C(=O)N(C)C)cc2)cc1	2%	-91*	9%	7%	.	-9
Cc1nc(SCc2cccc(Cl)c2)nc2c1CCCC2	4%	.	.	8%	.	.
CN1C(=O)CC(c2ccco2)Sc2ccccc21 (stereo not given)	-8%	-14	-2%	56µM*	0%	-14
Cc1ccc(NC(=O)CN(C)Cc2c(O)ccc3ccccc23)cc1	9%	0	-5%	14µM*	-2%	13
COc1cccc(C2C(C(=O)c3cc4ccccc4o3)=C(O)C(=O)N2CCN2CCOCC2)c1 (stereo not given)	2%[57.1 µM]	1	-10%	?	-2%	3
Oc1ccc(N=Nc2ccccc2)o1	-11%	-4	-9%	32µM*	.	2
COc1ccc(N(C(=O)CCl)C(C(=O)NCCc2ccccc2)c2cccs2)cc1 (stereo not given)	1%	-3	-7%	11µM*	1%	-2
CC(=O)c1ccc(NC(=O)CC2Oc3ccc(C)cc3NC2=O)cc1 (stereo not given)	-2%	.	.	14%	.	.
COc1cccc(-c2nc(CS(=O)CC(=O)O)c(C)o2)c1 (stereo not given)	3%	0	18%	-34%	3%	8
Oc1ccc(N=Nc2ccc3c(c2)OCCO3)c2ncccc12	-4%	.	-13%	-6%	1%	-76*
O=C(Cn1ncc2c3ccccc3n(Cc3cccc(Cl)c3)c2c1=O)NC1CCCCCC1	5%	.	.	1%	.	.
CCOC(=O)N1CCN(Cc2cc(Cl)c3cccnc3c2O)CC1	0%[57.1 µM]	-91*	?	4%[57.1 µM]	7%	-78*
COc1ccccc1/C=C\C(=O)NCC(=O)N/N=C/c1cccc(OC)c1O	-8%	-89*	3%	0%	-2%	?
COc1ccccc1N1CCN(Cc2ccc(O)c3ncccc23)CC1	-9%	-90*	2%	-14%	0%	-91*
Cc1ccc(OCC(=O)N(Cc2ccc(Cl)cc2)Cc2ccco2)cc1C	-4%	.	.	18%	.	.
Cc1cc2oc(C(=O)Nc3sc4c(c3C(=O)NCc3ccco3)CCC4)cc(=O)c2cc1C	5%	.	.	12%	.	.
Cc1ccc(NCc2ccc(O)c3ncccc23)cc1	3%	-78*	-1%	0.5µM*	0%	-72*
O=C(CCOc1ccccc1)N(Cc1cccnc1)c1nc2ccc(F)cc2s1	3%[57.1 µM]	.	.	7.1µM*	.	.
CCOC(=O)c1ccc(NC(=O)C2Cc3ccccc3C(=O)O2)cc1 (stereo not given)	1%	.	.	8%	.	.
Cc1nc2ccc(C(=O)c3ccccc3)cc2[nH]1	-10%	5	21%	-17%	4%	-6
CCc1ccccc1NC(=O)c1ccc2c(c1)nnn2C1CCCC1	-5%[57.1 µM]	.	.	2%[57.1 µM]	.	.
CCOC(=O)CSc1nc2cc(OC)c(OC)cc2c2nc(-c3ccccc3)nn12	0%	.	.	19%	.	.
SMILES	TrxR1 substrate	CtBP-E1A blk	Eya2 inh	rTrxR1 inhibitor	GALK inhibitor	Six1-Eya2 inh
CN(CC(=O)O)Cc1nc2ccccc2[nH]1	-7%	?	3%	3%	-3%	-76*
COc1ccccc1-c1nnc(C2CCN(C(=O)c3cccc(Cl)c3)CC2)o1	6%	.	.	7%	.	.
Cc1ccc(CNC(=O)c2cc(=O)c3cc(C)cc(C)c3o2)cc1	-6%	.	.	6%	.	.
CCOc1ccc(CC(=O)NC2CC(C)(C)N(C)C(C)(C)C2)cc1OCC	6%	.	17%	29%	.	-1
Nc1c(S(=O)(=O)O)cc(NC(=O)c2ccccc2)c2c1C(=O)c1ccccc1C2=O	-2%	.	0%	7%	-2%	-71*
O=C(CSc1ccccn1)N/N=C/c1cc([N+](=O)[O-])ccc1O	-7%	.	-27%	17%	-1%	-88*
[O-]/[N+](=C\c1ccncc1)c1ccc(Br)cc1	-5%	-1	-5%	35µM*	.	0
CCSc1ncc(Cl)c(C(=O)Nc2ccc(S(=O)(=O)N3CCCCC3CC)cc2)n1 (stereo not given)	-5%	.	.	10%	.	.
C=C1CC(COc2cc(=O)oc3ccccc23)(c2ccccc2)OC1=O (stereo not given)	-7%	4	.	32µM*	.	-2
CN(C)c1ccc(/C=C/c2ccnc3c([N+](=O)[O-])cccc23)cc1	-7%	.	.	-15%	.	.
Oc1cccc(C(Nc2ccccn2)c2ccc3cccnc3c2O)c1Cl (stereo not given)	3%	.	.	?	.	.
Cc1sc2nc(SCC(=O)Nc3ccc(Cl)c(C(=O)O)c3)[nH]c(=O)c2c1C	3%	7	.	14%	.	6
COc1cc(/C=N/NC(=O)CCn2c3ccccc3c3ccccc32)cc(OC)c1OC	0%	9	-13%	1%	-2%	3
O=C(CCCCCN1CCN(c2ccccc2-c2ccccc2)CC1)NC1CCCc2ccccc21 (stereo not given)	29%[57.1 µM]	.	-18%	38%[57.1 µM]	.	.
C=CCc1c(C)nc(C)nc1N/N=C/c1ccccc1O	-10%	-92*	9%	-17%	0%	-81*
NS(=O)(=O)c1ccc2ccccc2c1	7%	2	16%	18%	.	2
CCCCCCCN(C(=O)CCl)c1cccc(C)c1	4%	12	-11%	40µM*	-1%	1
COc1ccc(C2c3[nH]c4ccc(OC)cc4c3CCN2C(=O)Nc2ccccc2)cc1 (stereo not given)	7%	.	.	38%	.	.
Cc1c(CC(=O)N[C@@H](C)C(=O)O)c(=O)oc2cc3occ(-c4ccccc4)c3cc12	2%	.	11%	11%	9%	-69*
